# Screens deposited in PubChem by Paczesny and Yang Labs, IUPUI and University of Michigan.
# The full list was thinned out, with hits kept by preference.
# ST2 IL33 inh: inhibitors of human ST2 (IL1RL1) binding to IL-33, primary screen, biochemical, AlphaLISA. AID 1259354, 2018. 78,000 compounds, 2.3% hits. Interleukin-1 receptor-like 1 (Homo sapiens), Q01638. inhibition, % for hits at 17 µM. AlphaLISA ST2-Fc/biotin-IL-33 interaction, 1 h; in the data active means inhibition above about 30%
# Target sequence (Q01638 whole entry, looked up): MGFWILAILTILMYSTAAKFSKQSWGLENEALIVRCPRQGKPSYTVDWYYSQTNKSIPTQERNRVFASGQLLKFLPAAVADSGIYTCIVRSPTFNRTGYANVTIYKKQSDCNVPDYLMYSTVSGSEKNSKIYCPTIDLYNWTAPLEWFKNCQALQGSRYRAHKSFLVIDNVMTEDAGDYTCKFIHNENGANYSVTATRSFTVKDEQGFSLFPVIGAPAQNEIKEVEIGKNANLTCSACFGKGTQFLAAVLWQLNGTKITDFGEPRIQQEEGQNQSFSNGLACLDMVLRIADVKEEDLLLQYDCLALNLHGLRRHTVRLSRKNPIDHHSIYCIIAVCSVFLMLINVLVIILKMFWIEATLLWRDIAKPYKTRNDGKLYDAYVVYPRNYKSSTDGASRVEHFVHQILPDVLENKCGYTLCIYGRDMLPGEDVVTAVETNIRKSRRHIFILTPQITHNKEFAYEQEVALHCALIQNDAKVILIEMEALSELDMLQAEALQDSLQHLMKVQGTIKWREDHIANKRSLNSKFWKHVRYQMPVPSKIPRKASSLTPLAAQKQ
# An asterisk follows results filed as active; i = inactive.
SMILES,ST2 IL33 inh
O=C(Nc1ccccc1I)c1sc2ccccc2c1Cl,i
CN1CCN([C@@H]2[C@H](O)[C@H](CO)O[C@@H]2CNC(=O)Nc2cccc(Cl)c2)CC1,i
CCOc1ccccc1C1C(C(=O)OC2CCCCC2)=C(C)Nc2nnnn21 (stereo not drawn),i
CCN(CC)c1ccc(CN2CCN(C)CC2)cc1,56.0%*
COc1ccccc1CNc1ccc2c(c1)ncn2C(C)(C)C,i
COc1ccccc1/C=C1\C(=O)N(c2ccc(Cl)c(Cl)c2)N=C1C,i
CNCC(=O)NCc1nc2cccnc2n1CCOC,i
COc1ccc(C(=O)NC[C@H]2O[C@@H](CO)[C@@H](O)[C@H]2N2CCN(c3ccccn3)CC2)cc1,i
CCCC(=O)Nc1cccc(C(=O)NC(C)Cc2cc(C)[nH]n2)c1 (stereo not drawn),i
COc1ccc(/C=C2/C(=O)N(c3ccc(Cl)c(Cl)c3)N=C2C)cc1Br,i
O=c1[nH]c2c(s1)C1c3cc([N+](=O)[O-])ccc3OCC1CS2 (stereo not drawn),i
COc1ccc(CNC(=O)c2ccc3c(c2)NC(=O)C2CCCCN32)cc1 (stereo not drawn),i
Cc1ccc(SC2=C(N3CCOCC3)C(=O)N(c3cc(C)cc(C)c3)C2=O)cc1,43.0%*
Nc1cc2c3c(cccc3n1)C(=O)c1ccccc1-2,34.0%*
CC(C)c1ccc(C(=O)Nc2cccc(-c3nc4ncccc4o3)c2)cc1,i
COc1ccc(NS(=O)(=O)c2ccc(NS(=O)(=O)c3ccc(C)cc3)cc2)cc1,i
CC(C)Cc1ccc(S(=O)(=O)Nc2ccccc2F)cc1,i
O=C(C1CCCN1S(=O)(=O)c1cccc2nsnc12)N1CCCCC1 (stereo not drawn),i
Cc1nc(N)ncc1C(=O)Nc1cnc2n1CCCC2,i
Cc1ccc(NC(=O)c2cc3c(C)nn(-c4ccccc4)c3s2)cc1[N+](=O)[O-],36.0%*
COCc1cc(C)nc(SCc2ccccc2Cl)c1C#N,i
O=[N+]([O-])c1ccc(Nc2c[nH]c3ccccc23)cc1,42.0%*
COc1ccc(NC(=O)CN2C(=O)c3ccc([N+](=O)[O-])cc3C2=O)c(OC)c1,i
CCN1C(=O)N(CCc2ccccc2)C2(CCN(Cc3cccc(OC)c3OC)CC2)C1=O,i
Cc1nnn(C23C[C@@H]4C[C@@H](CC(NC(=O)[C@H](N)CC(C)C)(C4)C2)C3)n1,i
SMILES,ST2 IL33 inh
CC(C)(C)c1nnc([C@H]2CCN(C(=O)C3CCCCC3)C2)o1,i
CC1=C(C(=O)Nc2ccc(Br)cn2)C(c2ccsc2)C2=C(CCCC2=O)N1 (stereo not drawn),i
COc1ccc(NC(=O)N2CC[C@H]3CC(=O)N(CCN4CCNC4=O)CC[C@H]3C2)cc1,53.0%*
O=S(=O)(Nc1ccccn1)c1ccc(N=Cc2ccccc2F)cc1,i
CNC(=O)c1cccnc1N1CCC(N2CCCC(C(=O)N3CCCC3)C2)CC1 (stereo not drawn),33.0%*
Cc1nn(C)c(C)c1CN(C)C(=O)CC(c1ccccc1)c1ccccc1F (stereo not drawn),i
N#Cc1c(-c2ccccc2)nc(SCC(=O)Nc2ccc(F)c(F)c2)[nH]c1=O,i
Cc1c(C(=O)NCCN(C)C)oc2ccc(S(=O)(=O)N3CCCCCC3)cc12,i
O=C(Nc1cccc(-n2cccn2)c1)C1CCCN(Cc2nccs2)C1 (stereo not drawn),i
COCCN1C(=O)N(Cc2cccnc2)C(=O)C12CCN(Cc1nc(-c3ccccc3)cs1)CC2,i
Cc1nnc(SCC(=O)Nc2ncc(C(F)(F)F)cc2Cl)s1,i
Cc1cc(C)n(Cc2nc(-c3sccc3C)oc2C)n1,i
C[C@]12CC[C@@H]3c4ccc(O)cc4CC[C@H]3[C@@H]1CCC2=O,i
CCOC(=O)c1cn(CC)c2cc(N(C)CCc3ccc(OC)c(OC)c3)c(F)cc2c1=O,i
COc1ccc(CN2C[C@H](O)C[C@H]2c2nc(-c3cccc([N+](=O)[O-])c3)no2)c2ccccc12,i
CN1C[C@@H](NC(=O)CCC(=O)O)C[C@H]1c1nc(-c2ccccc2)no1,i
CCC(Sc1nc2c(cc1C#N)CCCCC2)C(=O)Nc1cc(C)on1 (stereo not drawn),30.0%*
C=C1C[C@H](O)C[C@]2(C)CC[C@@H](C(C)(C)O)CC12 (stereo partly drawn),i
CC(=O)c1ccc(NC(=O)c2cc3cc(Br)ccc3oc2=O)cc1,39.0%*
COc1ccc(CCN(C)C2CCCN(C(=O)CC3=CCCCC3)C2)cc1OC (stereo not drawn),i
CSc1nnc(CC2CCN(C(=O)CN(C)Cc3cccnc3)CC2)n1C,i
Brc1ccccc1C=NC1CCCCC1,i
